# Experimental data taken from PubChem BioAssay (NCATS).
# Values joined by “and” are separate entries in the source; they are usually repeats but may differ in a detail not shown here. Identical values can stand only once. Records with an inconclusive call do not appear. A call without a number means that no potency is given here. Active and inactive are the calls of the source. The call rests on the fitted dose curve; in most records, active means well fitted inhibition curve with a large enough effect; inconclusive means small, poorly fitted or top-dose-only effect; inactive means no such curve, though single readings can be large or run the other way.
# Experiment: BET inhibitor-based combinations targeting novel dependencies in MECOM-rearranged (r) AML: HNT-34 cell line (AID 2202234); further: nearly all actives have a fitted effect of over 35% in size
# Details: HNT-34 AML viability, CellTiter-Glo luminescence, 48 h; series mostly up to 46 µM
# From the text: Ecotropic viral insertion site 1 (EVI1) is located on chromosome 3q26.2 as part of the MECOM (MDS and EVI1 complex) locus. Under normal hematopoiesis, EVI1 is a regulator of hematopoietic stem cell maintenance and self-renewal and EVI1 levels decrease as the cells differentiate. In approximately 5-10% of de novo acute myeloid leukemia (AML) EVI1 is aberrantly expressed, including Chromosomal inv(3)(q21;q26.2) or t(3;3)(q21;q26.2) alterations (MECOM-r) that account for about 50% of AML with EVI1 overexpression 31. AMLs with high levels of EVI1 have a poor prognosis and an overall survival time averaging between 10-14 months. EVI1 overexpression confers resistance in leukemia cells, highlighting the need to develop new targeted therapies for EVI1 overexpressing AMLs. Here, we performed an unbiased chemical drug screening by evaluating the single agent activity of a collection of 2,480 oncology-focused, approved and investigational drugs (NCATS Mechanism Interrogation Plates, MIPE v5.0) against a panel of seven AML cell lines. These included four MECOM-r cell-lines (AML-191, AML-194, UCSD-AML1 and HNT-34) and three non-MECOM-r AMLs (MV4-11, OCI-AML3 and SET-2). Exploiting the mechanistic redundancy built in the library, we identified target-level sensitivities in MECOM-r AML cells and relative activity as compared to other AML subtypes.
# A collection of 2480 mechanistically annotated dugs (MIPE v5.0) was used to screen four 3q26.2 rearranged AML cell lines and three non-3q26.2 rearranged AML cell lines. This library purposely exploits redundancy by including multiple inhibitors of key onco-targets, while simultaneously encompassing mechanistic diversity, targeting more than 800 distinct mechanisms of action. Briefly, cells were seeded in 5 uL of growth media using a Multidrop Combi dispenser into 1536 well white polystyrene tissue culture treated plates (Corning) at a density of 500cells/well. For each cell-line, for each of the 2480 drugs in MIPE v5.0 library, an 11-point dose curve was generated via a 1536 pin-tool. Plates were incubated for 48 hr at standard incubator conditions, covered by a stainless steel gasketed lid to prevent evaporation. Cell viability was determined by luminescence based, Cell Titer Glo assay (Promega). In detail, 3 uL of Cell Titer Glo were added to each well and plates were incubated at room temperature for 15 min with a stainless-steel lid in place. Luminescence readings were taken using a Viewlux (PerkinElmer) with a 2 s exposure time per plate. Compound dose-response curves were normalized to DMSO and empty well controls on each plate. Quantitative drug activity data from dose-response curves was determined utilizing area Under the Curve (AUC) and Z-transformed AUC (Z-AUC, a mean-centering transformation applied to each individual cell-line screened).
# Potency means the concentration at half of the fitted maximal effect.
row,SMILES,Potency
1,Cc1ccc2nc(NC(=O)CSc3nc4c(c(=O)n3-c3ccccc3)SCC4)sc2c1,inactive
2,CO[C@@H](C(=O)N1Cc2[nH]nc(NC(=O)c3ccc(N4CCN(C)CC4)cc3)c2C1)c1ccccc1,0.105 µM (active)
3,CCNC(=O)Nc1ncc(-c2cc(-c3c(C)cc(OC)cc3C)nc(-c3cnccn3)n2)s1,inactive
4,Cc1c(F)cc(C(=O)NC2CC2)cc1-c1c(F)cn2c(C(C)(C)C)nnc2c1F,inactive
5,NC(=O)c1ccc2nc(-c3ccc(Oc4ccc(Cl)cc4)cc3)[nH]c2c1,16.6 µM (active)
6,O=c1ccn([C@@H]2O[C@H](CO)[C@@H](O)[C@H]2O)c(=O)[nH]1,inactive
7,CCS(=O)(=O)N1CCC([C@@H](C)n2c(C)c(C(=O)NCc3c(OC)cc(C)[nH]c3=O)c3ccccc32)CC1,inactive
8,Nc1ccccc1NC(=O)c1ccc(CNC(=O)OCc2cccnc2)cc1,2.35 µM (active)
9,CCOC(=O)N1c2ccc(C(F)(F)F)cc2[C@@H](N(Cc2cc(C(F)(F)F)cc(C(F)(F)F)c2)C(=O)OC)C[C@H]1CC,inactive
10,CN1CCN(c2ccc(C(=O)Nc3n[nH]c4ccc(Cc5cc(F)cc(F)c5)cc34)c(NC3CCOCC3)c2)CC1,5.9 µM (active)
11,CC[C@]1(O)C[C@H]2CN(CCc3c([nH]c4ccccc34)[C@@](C(=O)OC)(c3cc4c(cc3OC)N(C=O)[C@H]3[C@@](O)(C(=O)OC)[C@H](OC(C)=O)[C@]5(CC)C=CCN6CC[C@]43[C@@H]65)C2)C1,0.209 µM (active)
12,COc1cc2ncnc(Nc3cc(Br)c(O)c(Br)c3)c2cc1OC,18.6 µM (active)
13,Cc1c(C)n(Cc2ccc(-c3ccccc3C(=O)O)cc2)c2ccc(C(=O)N[C@@H](C)c3ccc([N+](=O)[O-])cc3)cc12,inactive
14,COc1cc(N2CCC(O)CC2)ccc1Nc1cc(Nc2ccccc2S(=O)(=O)C(C)C)c2cc[nH]c2n1,18.6 µM (active)
15,CC(C)(C#N)c1cc(Cn2cncn2)cc(C(C)(C)C#N)c1,inactive
16,CCN(CC)CCn1c(=O)c(Cc2ccc(OC)cc2)nc2ccccc21,inactive
17,O=C(O)CSCC(=O)NC1CCSC1=O (stereo not given),inactive
18,O=C(O)c1cc(=O)c2c(OCC(O)COc3cccc4oc(C(=O)O)cc(=O)c34)cccc2o1,inactive
19,Cn1ncc(Cl)c1-c1cc(C(=O)N[C@H](CN)Cc2cccc(F)c2)sc1Cl,16.6 µM (active)
20,C=Cc1cc(O)cc2nc(-c3ccc(O)c(F)c3)oc12,inactive

row,SMILES,Potency
1,CC(C)c1ccc2oc3nc(N)c(C(=O)O)cc3c(=O)c2c1,14.8 µM (active)
2,COc1cc(-c2nn(C3CCC(N4CCN(C(C)=O)CC4)CC3)c3ncnc(N)c23)ccc1NC(=O)c1cc2ccccc2n1C (stereo not given),2.09 µM (active)
3,COCCCN1CCC(NC(=O)c2cc(Cl)c(N)c3c2OCC3)CC1,inactive
4,Cc1cn([C@@H]2C[C@@H](O)[C@H](CO)O2)c(=O)[nH]c1=O,inactive
5,O=C(c1ccc(C(=O)N2CCC(N3CCCC3)CC2)c(Nc2ccccc2)c1)N1CCC(N2CCCC2)CC1,inactive
6,CC1(C)NC(=O)N(c2ccc([N+](=O)[O-])c(C(F)(F)F)c2)C1=O,inactive
7,COc1cc(Nc2ncc3c(n2)-c2ccc(Cl)cc2C(c2c(F)cccc2OC)=NC3)ccc1C(=O)O,1.18 µM (active)
8,CNC(=O)c1c(F)cccc1Nc1nc(Nc2cc3c(cc2OC)CCN3C(=O)CN(C)C)nc2[nH]ccc12,6.61 µM (active)
9,Clc1ccc2nsnc2c1NC1=NCCN1,inactive
10,CN[C@H](CC(C)C)C(=O)N[C@H]1C(=O)N[C@@H](CC(N)=O)C(=O)N[C@H]2C(=O)N[C@H]3C(=O)N[C@H](C(=O)N[C@H](C(=O)O)c4cc(O)cc(O)c4-c4cc3ccc4O)[C@H](O)c3ccc(c(Cl)c3)Oc3cc2cc(c3O[C@@H]2O[C@H](CO)[C@@H](O)[C@H](O)[C@H]2O[C@H]2C[C@](C)(N)[C@H](O)[C@H](C)O2)Oc2ccc(cc2Cl)[C@H]1O,inactive
11,CN(C)CC/C=C1/c2ccccc2COc2ccc(CC(=O)O)cc21,inactive
12,CCCCNc1ncc2c(-c3ccc(CN4CCN(C)CC4)cc3)cn(C3CCC(O)CC3)c2n1 (stereo not given),1.05 µM (active) and 1.18 µM (active)
13,Cc1cc(C(=O)Nc2cc(Oc3ccc4nc(NC(=O)C5CC5)cn4n3)ccc2C)n(C)n1,1.32 µM (active)
14,CCOC(=O)C(C)Oc1cccc2c(=O)n(CC(=O)Nc3ccc4c(c3)OCCO4)ccc12 (stereo not given),inactive
15,CN1CCC(COc2cnc(-c3cccc(Cn4nc(-c5cccc(C#N)c5)ccc4=O)c3)nc2)CC1,inactive
16,Cc1cc2c(C(C)C)c(O)c(O)c(C=O)c2c(O)c1-c1c(C)cc2c(C(C)C)c(O)c(O)c(C=O)c2c1O,9.34 µM (active)
17,COC(=O)c1ccc2c(C(=Nc3ccc(N(C)C(=O)CN4CCN(C)CC4)cc3)c3ccccc3)c(O)[nH]c2c1,1.32 µM (active)
18,COc1cc(N2CCC(N3CCN(C)CC3)CC2)ccc1Nc1ncc(Cl)c(Nc2ccccc2S(=O)(=O)C(C)C)n1,16.6 µM (active)
19,CCc1cccc2c3c([nH]c12)[C@@](CC)(CC(=O)O)OCC3,inactive
20,CC(C)NCC(O)c1ccc(NS(C)(=O)=O)cc1 (stereo not given),inactive
